Test [1] is described as follows: TOX21_p53_BLA_p2_viability: Viability Assessment in the Tox21 HCT-116 p53 Agonism Beta-lactamase Assay, Phase 2 (AID 2283591).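 Further: compound exposure lasted 16 h at 37 °C; actives lower the ATP signal meaning cytotoxicity.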 An outline of the steps: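 HCT-116 p53-bla cells (4000/well) rested 5 h at 37C, then received compounds in DMSO (217-fold dilution) for 16 h at 37C, 5% CO2. After the CCF4 read, CellTiter-Glo was added; ATP luminescence was read after 30 min at room temperature.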

The target in test [2] is Cellular tumor antigen p53 (Homo sapiens) (UniProt P04637). The test can be described thus: TOX21_p53_BLA_p2_ratio: Tox21 HCT-116 p53 Agonism Beta-lactamase Assay, Ratio, Phase 2 (AID 2283592). The gist of the method: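 HCT116 p53-bla; 4000 cells/well; 5 h pre-incubation; cpd in DMSO, 217-fold dilution; 16 h 37C/5% CO2; CCF4-AM 2 h RT; Ex 405, Em 460/530 ratio; DMSO = baseline; positive fitting direction.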

A short description of test [3]: TOX21_p53_BLA_p3_viability: Viability Assessment in the Tox21 HCT-116 p53 Agonism Beta-lactamase Assay, Phase 3 (AID 2283593).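 Further: cells exposed to compound for 16 h before reading.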 The gist of the method: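 HCT-116 cells (4000/well) rested 5 h at 37C, then got DMSO compounds by pin tool (217-fold dilution) for 16 h at 37C, 5% CO2. After the bla read, CellTiter-Glo was added and luminescence read at 30 min, room temperature.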

In test [4] the target is Cellular tumor antigen p53 (Homo sapiens) (UniProt P04637). Description: TOX21_p53_BLA_p3_ratio: Tox21 HCT-116 p53 Agonism Beta-lactamase Assay, Ratio, Phase 3 (AID 2283596). An outline of the steps: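 HCT116 p53-bla cells (4000/well) given compound in DMSO (217-fold dilution) after 5 h, incubated 16 h at 37C. CCF4-AM substrate 2 h at room temperature; 460/530 nm emission ratio, gain fitted against DMSO.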

The nature of test [5]: TOX21_p53_BLA_p4_viability: Viability Assessment in the Tox21 HCT-116 p53 Agonism Beta-lactamase Assay, Phase 4 (AID 2283597).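 Further: hits lower the luminescence signal meaning cytotoxicity.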 An outline of the steps: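 Cells plated, 5 h pre-incubation; DMSO compounds pinned (217-fold dilution); 16 h, 37C/5% CO2; CCF4-AM 2 h RT; CellTiter-Glo 30 min RT; luminescence read.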
In test [6] the target is Cellular tumor antigen p53 (Homo sapiens) (UniProt P04637). The test can be described thus: TOX21_p53_BLA_p5_ratio: Tox21 HCT-116 p53 Agonism Beta-lactamase Assay, Ratio, Phase 5 (AID 2283599). The gist of the method: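 HCT-116 cells carrying a p53-inducible beta-lactamase reporter were seeded at 4000 cells/well and dosed after 5 h with compound in DMSO (217-fold dilution). After 16 h at 37C, CCF4-AM substrate was added for 2 h, and the 460/530 nm emission ratio was scored as gain-of-signal versus DMSO.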

Test [7] has the same target. The test can be described thus: TOX21_p53_BLA_p4_ratio: Tox21 HCT-116 p53 Agonism Beta-lactamase Assay, Ratio, Phase 4 (AID 2283601). An outline of the steps:
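HCT116 cells carrying an inducible beta-lactamase reporter were plated at 4000 cells/well, rested 5 h, then exposed to compounds in DMSO (217-fold dilution) for 16 h at 37C. CCF4-AM substrate was loaded 2 h at room temperature; 460/530 nm emission ratio scored gain-of-signal versus DMSO.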

Test [8] can be described thus: CCTE_Harrill_HTTr_Viability_MCF7: CCTE's 6-hour Cell Viability Assessment for the High-Throughput Transcriptomics (HTTr) Platform, in MCF-7 cells cultured in DMEM + 10% fetal bovine serum, Harrill Lab (AID 2284010; active means hit-call score of the fitted dose curve at least 0.9, where 1 is the maximum; inactive means score below 0.9). An outline of the steps:
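Cells were dosed with chemicals in an eight-point dilution series, imaged 6 hours later for propidium iodide uptake, and the endpoint was analyzed by bidirectional fitting against DMSO as negative control.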

Test [9] can be described thus: CCTE_Harrill_HTTr_Apoptosis_MCF7: CCTE's 6-hour Apoptosis Assessment for the High-Throughput Transcriptomics (HTTr) Platform, in MCF-7 cells cultured in DMEM + 10% fetal bovine serum, Harrill Lab (AID 2284011; active means hit-call score of the fitted dose curve at least 0.9, where 1 is the maximum; inactive means score below 0.9). The gist of the method:
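MCF-7 (DMEM + 10% FBS), 384-well; 8-pt dilution series, 6 h chemical exposure; caspase-3/7 activation via CellEvent Caspase 3/7 Green, HCI; bidirectional fit vs DMSO.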

Test [10] is described as follows: CCTE_Harrill_HTTr_CellCount_MCF7: CCTE's Cell Proliferation Assessment for the High-Throughput Transcriptomics (HTTr) Platform, Harrill Lab (AID 2284012).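 Further: count of Hoechst-stained nuclei per well by high-content imaging in MCF-7 cells; cells exposed to compound for six hours; intended direction is loss of nuclei count meaning fewer cells.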 An outline of the steps:
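Chemicals in eight-point dilution series are added to MCF-7 cells for six hours, nuclei are stained with Hoechst and imaged, and per-well nuclei counts are fitted in both directions relative to DMSO controls.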

For one compound, outcome and AC50 results are on record in PubChem BioAssay (EPA / NIEHS).

Inconclusive results are not listed. Activity calls are given as the source filed them. How the source made its calls, unless noted: active means hit-call score of the fitted dose curve at least 0.9, where 1 is the maximum; inconclusive means response in the unintended direction; inactive means score below 0.9.

As usually defined, the AC50 is the midpoint of the concentration-response curve, whichever way the signal moves.

Sequence of Cellular tumor antigen p53 (Homo sapiens) (P04637 whole entry, looked up): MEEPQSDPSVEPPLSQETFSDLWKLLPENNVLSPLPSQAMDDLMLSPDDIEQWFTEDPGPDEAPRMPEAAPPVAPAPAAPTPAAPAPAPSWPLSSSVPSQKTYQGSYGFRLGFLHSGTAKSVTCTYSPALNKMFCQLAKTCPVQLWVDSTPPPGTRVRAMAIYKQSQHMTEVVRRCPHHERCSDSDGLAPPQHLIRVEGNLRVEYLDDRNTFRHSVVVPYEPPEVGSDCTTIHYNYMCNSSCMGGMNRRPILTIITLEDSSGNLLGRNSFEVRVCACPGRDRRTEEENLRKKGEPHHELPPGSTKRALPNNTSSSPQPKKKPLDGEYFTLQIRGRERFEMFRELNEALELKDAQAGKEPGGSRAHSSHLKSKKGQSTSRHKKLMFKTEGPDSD

As for `COc1cccc2c1cc([N+](=O)[O-])c1c(C(=O)O)cc3c(c12)OCO3`, the call in test [1], in [5], in test [8], in test [9] and in test [10] was inactive. Moreover, the AC50 was 1.75 µM (active) in test [2]; 79.8 µM (active) in test [3]; 6.78 µM (active) in test [4]; 13.2 µM (active) in [6]; 3.74 µM (active) in [7].
